# In ChEMBL document CHEMBL2218924, “A broad activity screen in support of a chemogenomic map for kinase signalling research and drug discovery” (Biochem J, 2013):
# Tests used:
# [1] = target: T1, Ephrin type-B receptor 1 (Homo sapiens) (UniProt P54762); details: at 10 µM
# T1 sequence (whole entry): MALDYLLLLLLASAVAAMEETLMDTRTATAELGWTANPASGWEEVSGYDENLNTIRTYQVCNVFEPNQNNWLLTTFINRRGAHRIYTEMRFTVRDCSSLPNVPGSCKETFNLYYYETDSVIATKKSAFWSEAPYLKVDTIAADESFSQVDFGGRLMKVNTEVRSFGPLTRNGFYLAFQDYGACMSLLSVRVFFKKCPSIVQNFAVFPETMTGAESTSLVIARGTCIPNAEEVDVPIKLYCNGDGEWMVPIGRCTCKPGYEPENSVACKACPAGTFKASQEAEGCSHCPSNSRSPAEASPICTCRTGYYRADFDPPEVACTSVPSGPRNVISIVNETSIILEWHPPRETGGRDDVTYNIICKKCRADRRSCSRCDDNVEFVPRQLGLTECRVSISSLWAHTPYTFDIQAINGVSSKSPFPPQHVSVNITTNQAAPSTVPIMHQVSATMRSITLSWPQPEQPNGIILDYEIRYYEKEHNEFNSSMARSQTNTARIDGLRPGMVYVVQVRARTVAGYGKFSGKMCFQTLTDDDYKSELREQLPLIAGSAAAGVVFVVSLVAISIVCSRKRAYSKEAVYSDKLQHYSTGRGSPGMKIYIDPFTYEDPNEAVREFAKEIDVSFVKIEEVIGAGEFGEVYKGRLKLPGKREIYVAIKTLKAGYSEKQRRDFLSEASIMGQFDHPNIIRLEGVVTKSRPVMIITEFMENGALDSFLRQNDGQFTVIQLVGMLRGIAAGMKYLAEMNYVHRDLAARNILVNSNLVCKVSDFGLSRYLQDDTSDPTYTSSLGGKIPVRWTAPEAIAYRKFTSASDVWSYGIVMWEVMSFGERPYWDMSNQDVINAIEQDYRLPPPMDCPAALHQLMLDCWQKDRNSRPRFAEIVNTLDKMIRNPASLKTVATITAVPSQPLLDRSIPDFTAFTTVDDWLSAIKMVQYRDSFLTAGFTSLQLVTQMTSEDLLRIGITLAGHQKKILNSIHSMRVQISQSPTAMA
# [2] = target: T2, Ephrin type-B receptor 2 (Homo sapiens) (UniProt P29323); details: at 1 µM
# T2 sequence (whole entry): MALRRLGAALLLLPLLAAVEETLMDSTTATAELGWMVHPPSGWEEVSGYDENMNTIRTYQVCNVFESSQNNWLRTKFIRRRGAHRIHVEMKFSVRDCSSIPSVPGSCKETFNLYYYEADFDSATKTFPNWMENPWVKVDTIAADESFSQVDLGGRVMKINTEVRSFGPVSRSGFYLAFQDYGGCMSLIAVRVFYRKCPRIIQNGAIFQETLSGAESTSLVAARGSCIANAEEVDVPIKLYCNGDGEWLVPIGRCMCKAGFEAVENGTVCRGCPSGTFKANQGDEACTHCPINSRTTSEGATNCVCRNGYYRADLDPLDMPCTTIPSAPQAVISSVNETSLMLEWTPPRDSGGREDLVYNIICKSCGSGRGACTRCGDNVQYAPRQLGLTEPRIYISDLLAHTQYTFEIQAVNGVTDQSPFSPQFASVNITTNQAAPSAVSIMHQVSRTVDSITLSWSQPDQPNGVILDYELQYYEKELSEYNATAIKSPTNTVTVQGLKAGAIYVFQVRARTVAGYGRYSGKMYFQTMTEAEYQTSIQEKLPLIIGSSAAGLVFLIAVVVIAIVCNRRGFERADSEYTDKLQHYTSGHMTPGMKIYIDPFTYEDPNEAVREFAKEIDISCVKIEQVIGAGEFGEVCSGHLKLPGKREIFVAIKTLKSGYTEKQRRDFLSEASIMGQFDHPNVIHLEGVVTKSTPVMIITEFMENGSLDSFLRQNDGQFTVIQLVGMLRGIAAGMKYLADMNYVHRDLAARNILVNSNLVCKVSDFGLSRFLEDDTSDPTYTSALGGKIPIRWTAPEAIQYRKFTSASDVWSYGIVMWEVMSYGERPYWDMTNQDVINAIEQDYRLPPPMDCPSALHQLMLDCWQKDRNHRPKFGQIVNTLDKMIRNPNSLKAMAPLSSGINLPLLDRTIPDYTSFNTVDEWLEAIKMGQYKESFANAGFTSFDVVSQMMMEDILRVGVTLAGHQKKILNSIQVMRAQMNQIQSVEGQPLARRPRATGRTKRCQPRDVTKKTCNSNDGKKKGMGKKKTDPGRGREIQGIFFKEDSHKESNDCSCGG
# [3] = target: T2, Ephrin type-B receptor 2 (Homo sapiens); details: at 10 µM
# [4] = target: T3, Ephrin type-B receptor 3 (Homo sapiens) (UniProt P54753); details: at 1 µM
# T3 sequence (whole entry): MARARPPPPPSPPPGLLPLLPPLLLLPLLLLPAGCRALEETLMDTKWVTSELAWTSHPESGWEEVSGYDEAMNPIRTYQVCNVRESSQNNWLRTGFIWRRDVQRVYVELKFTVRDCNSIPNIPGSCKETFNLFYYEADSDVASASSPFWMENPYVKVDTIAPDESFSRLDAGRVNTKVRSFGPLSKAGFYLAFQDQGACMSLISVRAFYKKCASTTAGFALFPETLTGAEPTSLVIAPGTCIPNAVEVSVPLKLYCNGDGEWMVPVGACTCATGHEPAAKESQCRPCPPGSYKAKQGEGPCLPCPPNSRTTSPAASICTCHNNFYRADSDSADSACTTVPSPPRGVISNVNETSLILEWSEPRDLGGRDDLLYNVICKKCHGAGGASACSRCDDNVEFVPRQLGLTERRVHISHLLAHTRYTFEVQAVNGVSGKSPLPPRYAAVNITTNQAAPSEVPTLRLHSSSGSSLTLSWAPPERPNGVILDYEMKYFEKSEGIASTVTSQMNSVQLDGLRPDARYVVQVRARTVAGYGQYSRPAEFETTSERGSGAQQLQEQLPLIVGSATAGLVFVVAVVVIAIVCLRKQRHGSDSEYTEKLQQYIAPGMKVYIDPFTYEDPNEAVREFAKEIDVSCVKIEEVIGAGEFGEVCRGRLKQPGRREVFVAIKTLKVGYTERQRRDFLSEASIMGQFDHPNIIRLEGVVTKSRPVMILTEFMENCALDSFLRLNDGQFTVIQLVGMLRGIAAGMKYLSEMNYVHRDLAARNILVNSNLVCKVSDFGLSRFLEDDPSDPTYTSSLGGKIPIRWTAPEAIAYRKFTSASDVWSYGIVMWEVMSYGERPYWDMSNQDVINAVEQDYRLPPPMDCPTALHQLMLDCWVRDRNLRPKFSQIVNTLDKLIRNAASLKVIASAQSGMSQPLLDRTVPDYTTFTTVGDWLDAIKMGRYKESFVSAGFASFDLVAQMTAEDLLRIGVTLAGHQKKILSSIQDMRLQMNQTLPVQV
# [5] = target: T3, Ephrin type-B receptor 3 (Homo sapiens); details: at 10 µM
# [6] = target: T4, Ephrin type-B receptor 4 (Homo sapiens) (UniProt P54760); details: at 1 µM
# T4 sequence (whole entry): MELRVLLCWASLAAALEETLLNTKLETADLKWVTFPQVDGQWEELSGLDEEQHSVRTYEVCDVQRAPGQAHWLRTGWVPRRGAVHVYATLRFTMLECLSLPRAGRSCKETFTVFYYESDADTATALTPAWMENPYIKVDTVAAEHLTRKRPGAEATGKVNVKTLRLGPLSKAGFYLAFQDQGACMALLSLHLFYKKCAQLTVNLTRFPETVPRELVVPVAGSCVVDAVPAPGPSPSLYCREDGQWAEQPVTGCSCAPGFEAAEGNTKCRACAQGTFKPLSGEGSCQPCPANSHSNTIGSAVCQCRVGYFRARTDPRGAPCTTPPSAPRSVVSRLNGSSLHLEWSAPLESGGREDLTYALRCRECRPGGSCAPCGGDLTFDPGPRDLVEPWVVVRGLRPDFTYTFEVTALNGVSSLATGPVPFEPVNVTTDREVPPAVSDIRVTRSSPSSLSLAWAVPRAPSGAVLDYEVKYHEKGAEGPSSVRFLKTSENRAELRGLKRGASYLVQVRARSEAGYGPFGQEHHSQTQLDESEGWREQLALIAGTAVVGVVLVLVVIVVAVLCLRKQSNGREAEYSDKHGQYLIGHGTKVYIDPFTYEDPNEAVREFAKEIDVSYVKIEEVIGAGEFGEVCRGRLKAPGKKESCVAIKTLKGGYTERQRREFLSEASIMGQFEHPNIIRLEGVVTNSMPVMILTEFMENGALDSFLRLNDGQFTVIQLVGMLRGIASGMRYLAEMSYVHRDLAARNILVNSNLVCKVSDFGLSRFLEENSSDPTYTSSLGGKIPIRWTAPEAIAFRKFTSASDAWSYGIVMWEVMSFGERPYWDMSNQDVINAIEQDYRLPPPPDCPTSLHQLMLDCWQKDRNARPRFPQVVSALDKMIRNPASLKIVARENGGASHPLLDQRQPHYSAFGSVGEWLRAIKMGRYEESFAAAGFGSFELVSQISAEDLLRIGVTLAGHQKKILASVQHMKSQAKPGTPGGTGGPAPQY
# [7] = target: T4, Ephrin type-B receptor 4 (Homo sapiens); details: at 10 µM
# [8] = target: Receptor tyrosine-protein kinase erbB-4 (Homo sapiens) (UniProt Q15303); details: at 1 µM
# Receptor tyrosine-protein kinase erbB-4 (Homo sapiens), sequence (Q15303 whole entry): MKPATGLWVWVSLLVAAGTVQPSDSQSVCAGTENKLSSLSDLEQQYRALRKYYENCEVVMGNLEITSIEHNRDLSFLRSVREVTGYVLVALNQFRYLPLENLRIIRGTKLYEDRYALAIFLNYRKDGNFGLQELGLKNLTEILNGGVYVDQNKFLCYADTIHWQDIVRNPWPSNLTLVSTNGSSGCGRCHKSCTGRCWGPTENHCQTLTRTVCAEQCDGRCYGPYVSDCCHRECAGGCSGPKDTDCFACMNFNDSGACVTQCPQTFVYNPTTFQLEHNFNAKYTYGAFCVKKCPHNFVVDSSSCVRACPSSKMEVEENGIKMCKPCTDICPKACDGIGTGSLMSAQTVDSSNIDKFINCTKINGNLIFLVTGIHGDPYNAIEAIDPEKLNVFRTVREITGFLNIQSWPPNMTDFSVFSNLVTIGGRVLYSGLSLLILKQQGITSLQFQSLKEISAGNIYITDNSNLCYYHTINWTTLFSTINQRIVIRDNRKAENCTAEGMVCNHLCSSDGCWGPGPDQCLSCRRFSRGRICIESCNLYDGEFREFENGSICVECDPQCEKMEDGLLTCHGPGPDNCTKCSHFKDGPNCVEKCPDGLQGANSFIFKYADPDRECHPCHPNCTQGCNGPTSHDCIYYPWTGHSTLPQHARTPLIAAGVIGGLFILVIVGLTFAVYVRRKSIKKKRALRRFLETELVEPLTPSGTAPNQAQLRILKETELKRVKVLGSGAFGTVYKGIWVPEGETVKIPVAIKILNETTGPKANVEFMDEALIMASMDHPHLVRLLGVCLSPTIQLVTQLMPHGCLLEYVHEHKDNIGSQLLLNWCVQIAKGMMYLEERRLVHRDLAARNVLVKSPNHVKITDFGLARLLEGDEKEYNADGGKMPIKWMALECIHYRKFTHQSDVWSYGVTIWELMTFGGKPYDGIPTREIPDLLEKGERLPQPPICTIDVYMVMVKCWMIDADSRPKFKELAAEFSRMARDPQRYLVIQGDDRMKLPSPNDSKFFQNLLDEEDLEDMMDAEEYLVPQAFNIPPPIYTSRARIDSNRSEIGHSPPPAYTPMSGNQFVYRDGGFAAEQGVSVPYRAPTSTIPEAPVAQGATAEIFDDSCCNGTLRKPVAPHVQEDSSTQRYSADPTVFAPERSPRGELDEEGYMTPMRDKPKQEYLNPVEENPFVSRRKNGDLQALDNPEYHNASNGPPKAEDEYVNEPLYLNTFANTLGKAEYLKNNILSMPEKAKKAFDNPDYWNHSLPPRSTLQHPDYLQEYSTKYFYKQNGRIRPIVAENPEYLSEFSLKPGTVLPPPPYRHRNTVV
# [9] = target: Receptor tyrosine-protein kinase erbB-4 (Homo sapiens) (UniProt Q15303); details: at 10 µM
# [10] = target: Focal adhesion kinase 1 (Homo sapiens) (UniProt Q05397); details: at 1 µM
# Focal adhesion kinase 1 (Homo sapiens), sequence (Q05397 2-1052 limits assumed): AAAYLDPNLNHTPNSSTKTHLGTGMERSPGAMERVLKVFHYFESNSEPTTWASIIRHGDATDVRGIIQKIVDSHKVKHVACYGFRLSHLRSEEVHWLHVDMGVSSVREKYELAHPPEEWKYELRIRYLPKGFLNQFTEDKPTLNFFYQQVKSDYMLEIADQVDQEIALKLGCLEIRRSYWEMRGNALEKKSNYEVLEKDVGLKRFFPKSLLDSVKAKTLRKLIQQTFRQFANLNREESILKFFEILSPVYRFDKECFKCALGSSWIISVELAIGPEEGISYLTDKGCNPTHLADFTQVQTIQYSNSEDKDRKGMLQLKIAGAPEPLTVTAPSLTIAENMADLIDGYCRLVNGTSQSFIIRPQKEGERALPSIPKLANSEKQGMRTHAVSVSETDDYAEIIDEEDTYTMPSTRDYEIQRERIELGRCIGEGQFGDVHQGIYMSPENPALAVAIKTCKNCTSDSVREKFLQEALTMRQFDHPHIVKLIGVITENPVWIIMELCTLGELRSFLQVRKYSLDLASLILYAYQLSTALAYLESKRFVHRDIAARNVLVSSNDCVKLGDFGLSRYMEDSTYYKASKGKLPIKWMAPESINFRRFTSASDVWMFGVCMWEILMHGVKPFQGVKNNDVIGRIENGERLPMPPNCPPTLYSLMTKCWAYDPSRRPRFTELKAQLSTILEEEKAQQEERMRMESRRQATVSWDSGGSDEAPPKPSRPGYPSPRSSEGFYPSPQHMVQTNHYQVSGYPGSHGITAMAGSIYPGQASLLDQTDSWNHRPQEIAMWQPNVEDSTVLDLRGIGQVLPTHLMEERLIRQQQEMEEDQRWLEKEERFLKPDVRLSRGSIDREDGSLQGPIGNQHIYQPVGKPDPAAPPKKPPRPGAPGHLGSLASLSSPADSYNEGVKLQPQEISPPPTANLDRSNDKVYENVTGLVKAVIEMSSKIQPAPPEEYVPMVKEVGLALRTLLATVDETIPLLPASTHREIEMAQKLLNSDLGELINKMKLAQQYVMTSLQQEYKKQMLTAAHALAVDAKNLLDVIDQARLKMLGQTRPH
# [11] = target: Focal adhesion kinase 1 (Homo sapiens) (UniProt Q05397); details: at 10 µM
# [12] = target: Fibroblast growth factor receptor 1 (Homo sapiens) (UniProt P11362); details: at 1 µM
# [13] = target: Fibroblast growth factor receptor 1 (Homo sapiens) (UniProt P11362); details: at 10 µM
# [14] = target: Fibroblast growth factor receptor 2 (Homo sapiens) (UniProt P21802); details: at 1 µM
# Fibroblast growth factor receptor 2 (Homo sapiens), sequence (P21802 22-821 limits assumed): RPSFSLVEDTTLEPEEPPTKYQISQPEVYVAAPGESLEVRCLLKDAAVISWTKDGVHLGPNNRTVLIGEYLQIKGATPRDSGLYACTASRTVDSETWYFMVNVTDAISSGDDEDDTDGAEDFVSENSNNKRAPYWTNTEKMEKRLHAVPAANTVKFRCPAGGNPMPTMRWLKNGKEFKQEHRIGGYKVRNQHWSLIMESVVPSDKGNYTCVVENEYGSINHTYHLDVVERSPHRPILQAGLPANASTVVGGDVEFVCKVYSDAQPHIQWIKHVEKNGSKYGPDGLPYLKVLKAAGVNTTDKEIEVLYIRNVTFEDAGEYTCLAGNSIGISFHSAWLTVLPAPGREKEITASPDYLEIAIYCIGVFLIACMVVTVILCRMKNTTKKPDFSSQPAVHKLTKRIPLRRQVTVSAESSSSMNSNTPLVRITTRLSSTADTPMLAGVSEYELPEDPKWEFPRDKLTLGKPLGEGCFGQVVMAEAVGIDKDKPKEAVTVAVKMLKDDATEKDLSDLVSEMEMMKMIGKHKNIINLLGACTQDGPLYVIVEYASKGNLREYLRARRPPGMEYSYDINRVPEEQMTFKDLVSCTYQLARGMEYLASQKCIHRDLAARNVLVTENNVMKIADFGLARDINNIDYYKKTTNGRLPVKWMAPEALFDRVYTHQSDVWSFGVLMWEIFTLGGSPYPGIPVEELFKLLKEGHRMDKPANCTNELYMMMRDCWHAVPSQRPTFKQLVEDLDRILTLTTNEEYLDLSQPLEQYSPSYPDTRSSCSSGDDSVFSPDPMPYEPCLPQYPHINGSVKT
# [15] = target: Fibroblast growth factor receptor 2 (Homo sapiens) (UniProt P21802); details: at 10 µM
# [16] = target: Fibroblast growth factor receptor 3 (Homo sapiens) (UniProt P22607); details: at 1 µM
# Fibroblast growth factor receptor 3 (Homo sapiens), sequence (P22607 23-806 limits assumed): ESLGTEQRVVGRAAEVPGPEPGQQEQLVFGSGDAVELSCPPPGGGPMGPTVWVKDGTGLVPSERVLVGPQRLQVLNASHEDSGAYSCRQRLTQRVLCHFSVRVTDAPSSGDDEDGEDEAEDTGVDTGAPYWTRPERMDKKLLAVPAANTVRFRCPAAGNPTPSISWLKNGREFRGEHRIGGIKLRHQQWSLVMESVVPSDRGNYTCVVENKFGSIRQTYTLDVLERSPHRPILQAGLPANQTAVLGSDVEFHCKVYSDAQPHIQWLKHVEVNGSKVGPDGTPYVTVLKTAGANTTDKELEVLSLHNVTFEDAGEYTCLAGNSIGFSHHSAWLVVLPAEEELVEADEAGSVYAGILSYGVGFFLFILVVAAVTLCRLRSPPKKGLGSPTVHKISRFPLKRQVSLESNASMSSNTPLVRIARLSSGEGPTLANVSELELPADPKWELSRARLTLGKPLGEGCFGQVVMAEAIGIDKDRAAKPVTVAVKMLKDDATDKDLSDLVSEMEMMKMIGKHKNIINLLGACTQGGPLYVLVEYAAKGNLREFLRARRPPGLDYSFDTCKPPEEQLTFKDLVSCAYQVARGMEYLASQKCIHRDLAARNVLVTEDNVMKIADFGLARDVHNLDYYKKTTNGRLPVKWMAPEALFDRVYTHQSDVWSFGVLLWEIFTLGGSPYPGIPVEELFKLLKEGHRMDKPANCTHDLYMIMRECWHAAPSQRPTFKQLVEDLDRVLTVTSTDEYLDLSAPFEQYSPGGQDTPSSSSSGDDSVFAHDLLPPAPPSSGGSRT
# [17] = target: Fibroblast growth factor receptor 3 (Homo sapiens) (UniProt P22607); details: at 10 µM
# [18] = target: Fibroblast growth factor receptor 4 (Homo sapiens) (UniProt P22455); details: at 1 µM
# [19] = target: Fibroblast growth factor receptor 4 (Homo sapiens) (UniProt P22455); details: at 10 µM
# [20] = target: Tyrosine-protein kinase Fer (Homo sapiens) (UniProt P16591); details: at 1 µM
# Tyrosine-protein kinase Fer (Homo sapiens), sequence (P16591 whole entry, looked up): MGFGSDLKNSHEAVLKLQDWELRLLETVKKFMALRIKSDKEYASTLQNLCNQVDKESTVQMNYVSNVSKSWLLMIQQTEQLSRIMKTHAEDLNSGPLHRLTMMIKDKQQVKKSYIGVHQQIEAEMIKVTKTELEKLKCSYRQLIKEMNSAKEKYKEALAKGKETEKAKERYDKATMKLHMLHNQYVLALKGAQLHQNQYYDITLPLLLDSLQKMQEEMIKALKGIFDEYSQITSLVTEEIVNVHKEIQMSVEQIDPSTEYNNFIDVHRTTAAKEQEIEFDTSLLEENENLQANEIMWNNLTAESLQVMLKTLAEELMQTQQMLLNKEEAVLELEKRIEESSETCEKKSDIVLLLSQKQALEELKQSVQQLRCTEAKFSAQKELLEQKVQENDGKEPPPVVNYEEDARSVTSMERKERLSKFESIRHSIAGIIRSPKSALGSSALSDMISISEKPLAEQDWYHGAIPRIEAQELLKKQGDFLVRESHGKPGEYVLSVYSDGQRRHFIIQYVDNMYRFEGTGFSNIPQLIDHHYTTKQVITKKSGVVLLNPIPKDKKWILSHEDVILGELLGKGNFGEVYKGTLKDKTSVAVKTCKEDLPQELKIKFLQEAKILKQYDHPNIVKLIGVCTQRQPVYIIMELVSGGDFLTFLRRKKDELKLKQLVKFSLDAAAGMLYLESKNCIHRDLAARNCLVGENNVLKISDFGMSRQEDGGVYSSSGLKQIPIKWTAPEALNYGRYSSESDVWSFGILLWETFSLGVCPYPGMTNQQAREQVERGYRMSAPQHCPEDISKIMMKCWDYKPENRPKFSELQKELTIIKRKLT
Compound,residual activity [1] [%],residual activity [2] [%],residual activity [3] [%],residual activity [4],residual activity [5] [%],residual activity [6] [%],residual activity [7] [%],residual activity [8] [%],residual activity [9] [%],residual activity [10] [%],residual activity [11] [%],residual activity [12] [%],residual activity [13] [%],residual activity [14] [%],residual activity [15] [%],residual activity [16] [%],residual activity [17] [%],residual activity [18] [%],residual activity [19] [%],residual activity [20] [%]
COc1cccc(-c2cc(=O)c3ccccc3o2)c1N,100,118,132,107% (inactive),112,94,109,90,93,115,116,143,105,102,92,100,99,128,98,107
COc1ccc(OC)c2c(=S)c3ccccc3[nH]c12,83,114,118,114% (inactive),101,97,102,80,77,91,108,116,82,97,85,129,113,112,88,98
NC(=O)c1ccc2[nH]c(-c3ccc(Oc4ccc(Cl)cc4)cc3)nc2c1,94,110,128,102% (inactive),94,89,93,106,126,91,65,118,101,108,103,129,132,123,126,95
O=C1Nc2cc(Br)ccc2/C1=C1/Nc2ccccc2/C1=N\O,42,33,22,100% (inactive),95,17,4,84,88,59,15,3,3,16,18,59,54,67,35,86
O=C(Nc1cccc(Nc2nccc(Nc3cccc(C(F)(F)F)c3)n2)c1)C1CC1,7,93,26,106% (inactive),113,109,10,98,96,51,10,69,8,99,37,83,91,108,63,124
COc1cc2ncnc(Nc3ccc(O)c(Br)c3)c2cc1OC,10,65,1,99% (inactive),123,19,0,16,-1,106,64,58,24,94,67,109,67,126,101,105
CC[n+]1c(/C=C/N(C)c2ccccc2)n(-c2ccccc2)c2ccc(-c3nc4ccccc4s3)cc21,56,136,129,131% (inactive),160,114,159,79,99,144,80,99,55,93,123,105,104,101,84,116
CC(C)n1cnc2c(NCc3ccccc3)nc(NCCCO)nc21,79,111,115,121% (inactive),104,100,88,52,45,97,57,104,65,111,87,111,93,104,81,102
COc1ccc(C(=O)Nc2sc3c(c2C(N)=O)CCCC3)cc1OC,100,122,110,110% (inactive),122,98,120,87,97,119,78,87,118,86,99,104,109,107,99,108
CNc1cc2c(Nc3cccc(Br)c3)ncnc2cn1,62,94,62,95% (inactive),120,63,13,42,31,107,82,102,66,89,88,90,100,109,86,105
Nc1ccc2ncnc(NCCc3ccc(Oc4ccccc4)cc3)c2c1,96,111,93,105% (inactive),98,96,98,33,2,106,94,92,28,77,48,54,33,107,80,93
Nc1cccc(-c2cc3c(Oc4cccc(O)c4)ncnc3[nH]2)c1,-1,4,-1,105% (inactive),90,2,-3,71,19,87,42,2,0,21,2,53,9,72,22,58
